Screens: PubChem BioAssay, The Scripps Research Institute Molecular Screening Center
Hits are enriched below; roughly 5.7% of the tested compounds scored in any of these assays.
ssDAF-12 act: activates DAF-12 receptor from parasite S. stercoralis. actives 1% (n = 370,000). HEK293 ssDAF-12/GRIP1 lit1-tk-luc reporter, luminescence; % of 3 µM dafachronic acid response. activation, % at 6.8 µM. AID 652126;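 active = activation above the mean over all tested compounds plus 3 SD, cut at about 0.9% in these data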;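 also: 0% = DMSO-only wells and 100% = 3 µM delta7-dafachronic acid wells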
DAX1 inh-1: blocks DAX1 repression of SF-1 activated StAR promoter | HEK293T StAR-luciferase reporter, SF-1/DAX-1 repression relief | inhibition, % at 6.8 µM | actives 1.1% (n = 370,000) | AID 652010;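 active = inhibition above the mean over all tested compounds plus 3 SD, cut at about 3.6% in these data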;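 also: 0% = DAX-1 cells with DMSO and 100% = cells lacking DAX-1 with DMSO; higher inhibition means more luminescence from relief of DAX-1 repression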
hcDAF-12 act: H. contortus DAF-12 activation, primary screen; HEK293 hcDAF-12 lit1-tk-luc reporter, luminescence; 0% DMSO, 100% Δ7-dafachronic acid; AID 652067; actives 1.4% (n = 370,000); activation, % at 6.8 µM;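 active = activation above the mean of all tested compounds plus 3 SD, cut at about 5.5% in these data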;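 also: 100% = response to 3 µM Δ7-dafachronic acid high control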
DAX1 inh-2: inhibits human nuclear receptor DAX1 | inhibition, % at 6.75 µM | HEK293 Gal4-DAX1 luciferase reporter, luminescence | P51843 | actives 0.99% (n = 340,000);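 active = inhibition above the mean over all tested compounds plus 3 SD, cut at about 4.2% in these data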;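 also: 0% = DAX1-transfected cells with DMSO and 100% = empty-vector control cells with DMSO; inhibition shows as a rise in luminescence from relieved DAX1 repression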
hgDAF-12 ag: activates the H. glycines DAF-12 receptor ligand-binding domain; HEK293 GAL4-hgDAF12 UAS-luciferase reporter, agonist luminescence; normalized to butyrate control; activation, % at 6.8 µM; actives 1.8% (n = 370,000); AID 687014;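 active = activation above a cutoff set at the mean of all screened compounds plus 3 SD, cut at about 10% in these data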;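 also: 0% = DMSO wells and 100% = sodium butyrate wells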
AHR activator: activates the human aryl hydrocarbon receptor | P35869 | AHR-responsive luciferase reporter cells, luminescence | activation, % at 5 µM | actives 2.5% (n = 320,000) | AID 2796; in the data active = activation above about 47%;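 also: 0% = vehicle wells and 100% = reference agonist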
Numbers without * were called inactive; nt = not tested or not shown.

SMILES	ssDAF-12 act	DAX1 inh-1	hcDAF-12 act	DAX1 inh-2	hgDAF-12 ag	AHR activator
[C-]#[N+][C@]12C(=O)[C@H](C=C(Cl)[C@@]1(C)C=C)C(C)(C)[C@H]1C(=O)N(C)c3cccc2c31	-2	-2	-2	nt	-4	nt
Oc1[nH]c2ccccc2c1N=Nc1nc2ccccc2s1	0	0	4	1	6	0
Cc1nc(-c2ccccn2)sc1C(=O)Nc1ccc(F)cc1	-1	0	1	0	3	118*
Fc1cccc(F)c1[B-](F)(F)F	-1	1	-1	0	11*	nt
O=C(Nc1ccc2c(c1)OCCO2)C(=O)c1c[nH]c2ccccc12	1	2	5	-3	10	3
C=CCc1ccccc1OCC(O)CNC(C)C (centres undefined)	0	1	-1	0	-1	-1
O=c1[nH][nH]cc1C=Nc1ccc(Oc2ccccc2)cc1	6.9*	0	-2	0	1	2
Cc1ccc(-c2noc(/C=C/c3ccccc3)n2)cc1	-1	1	0	2	2	2
CC1(C(=O)Nc2cccc(OC(F)(F)F)c2)Cc2c(-c3ccc(C(N)=O)cc3)ccnc2O1 (centres undefined)	-1	-2	-1	nt	1	nt
O=C(N/N=C/c1ccc[nH]1)c1cc(-c2ccc(Cl)cc2)nc2ccccc12	-2	-3	-2	-1	-3	49*
CCC(C)(C)n1nnnc1C(c1cc(OC)ccc1OC)N1CCC(C(N)=O)CC1 (centres undefined)	-1	-1	0	2	1	2
CC(=O)c1cc2c(cc1N/C(=N/S(=O)(=O)c1ccccc1)c1ccc(Cl)cc1)OCO2	1.6*	0	4	0	1	94*
CCOc1ccc(S(=O)(=O)N2CCC(C(=O)NCc3ccncc3)CC2)cc1Cl	-1	0	4	0	1	1
CCOc1ccc(-n2c(N)c(-c3nc4ccccc4[nH]3)sc2=S)cc1	-1	1	1	-1	1	72*
CC(C)C(=O)NNc1nc2ccccc2s1	-1	1	6.2*	0	9	7
CCCn1nnc(NC(=O)c2cccc(Cl)c2)n1	0	0	2	0	4	3
O=C(CSc1nc2ccccc2o1)NCc1ccc2c(c1)OCO2	-1	-1	2	0	6	70*
O=C(Nc1ccccc1)c1cc([N+](=O)[O-])ccc1NC1CCCCC1	-2	0	0	-1	0	52*
CC(=O)c1sc(N/N=C\c2c(O)ccc3ccccc23)nc1C	-1	1	3	1	7	65*
S=c1[nH]nc(-c2cc(-c3ccco3)[nH]n2)n1-c1ccccc1Cl	0	0	-1	2	1	6
CCOC(=O)c1cnc2c(N=Nc3ccccc3)c(N)nn2c1N	0.9*	2	1	0	7	31
CN(C)CCCN=Cc1c(O)n(Cc2ccc3c(c2)OCO3)c(=O)c2ccccc12	nt	nt	nt	nt	nt	0
Cc1ccccc1NC(=S)NC12CN3CN(CN(C3)C1)C2	0	0	1	3	-2	1
O=C(COC(=O)CCS(=O)(=O)c1ccc(Cl)cc1)Nc1ncc(Cl)cc1Cl	0	0	0	4.8*	-1	0
O=C(CCC(=O)c1ccccc1)Nc1ccccc1	-1	0	0	nt	-1	1
SMILES	ssDAF-12 act	DAX1 inh-1	hcDAF-12 act	DAX1 inh-2	hgDAF-12 ag	AHR activator
CCc1cccc(NC(=O)CCCN2C(=O)NC(C)(C)C2=O)c1	-1	1	-1	0	0	0
c1ccc(Cn2ccc3ccc(-c4ccc5ccn(Cc6cccc(-c7ccsc7)c6)c5c4)cc32)cc1	-1	-1	1	nt	2	nt
COc1ccccc1OCc1nc2ccccc2n1C	0	1	1	1	7	25
COc1ccc(N(CC(O)Cn2c3ccccc3c3ccccc32)S(=O)(=O)c2ccccc2)cc1 (centres undefined)	-1	0	-1	-1	-1	55*
Cc1ccc(C)c(S(=O)(=O)Nc2ccc(O)c(C(=O)O)c2)c1	-1	0	-1	1	1	0
Cc1cc(/C=C(\C#N)C(=O)NCc2ccco2)c(C)n1-c1cccnc1	-1	1	0	0	2	70*
Cc1ccccc1Nc1nc(N)nc(COC(=O)c2ccco2)n1	0	2	3	3	12*	1
CCCCc1nc2cc(C(=O)N3CCC(O)CC3)ccc2o1	1.0*	2	6.2*	1	11*	nt
CCOC(=O)N1CCC(NC(=O)c2ccc3c(c2)N=C(CC)c2cc(C)ccc2S3)CC1	-2	-2	-3	-2	-2	2
O=C(Cc1ccc2cccnc2c1)c1ccc(O)cc1O	0	2	3	0	11*	-7
CC(C)NC(=S)N/N=C/c1sc(N2CCCCC2)nc1-c1cccs1	-1	0	0	0	2	16
Cc1cc(=O)nc2c3ccccc3n(CC(=O)NCCCN3CCCC3=O)n12	0	1	6.0*	1	3	18
CN(Cc1ccccc1)c1nc2nonc2nc1N1CCCC(CN2CCCC2=O)C1 (centres undefined)	-1	0	2	2	-2	1
Cc1ccc(SCc2cn3cc(Cl)ccc3n2)cc1	0	0	1	-2	4	-4
Cc1cc(C(=O)COC(=O)Cc2n[nH]c(=O)c3ccccc23)c(C)n1-c1cccc(C(F)(F)F)c1	-2	-1	-4	-2	-3	-4
Cc1cc(Br)ccc1NC(=O)c1ccc(-n2cncn2)c([N+](=O)[O-])c1	0	0	0	0	0	66*
COc1ccc2oc(=O)c(C(=O)Nc3ccccc3C)cc2c1	0	2	4	3	12*	2
OCCSc1nc(-c2cccnc2)nc2ccccc12	-1	-1	0	-1	2	20
Cc1ccccc1Nc1c(F)c(F)c(F)c(F)c1C(=O)O	-1	0	-1	0	2	2
CC(C)NC(=O)N(Cc1ccccc1)Cc1cccs1	-1	1	1	0	-1	1
O=C1Nc2ccccc2O/C1=C\c1c(F)cccc1Cl	-1	-1	0	2	1	49*
CC(C)Cc1cc(C(=O)NCc2cccnc2)no1	-1	3	1	2	10	7
COc1cc(NC(=O)c2ccco2)c(C(=O)OCC(=O)c2c[nH]c3ccccc23)cc1OC	0	-2	1	-2	-5	55*
COc1ccccc1NC(=O)c1ccccc1-c1nc(-c2ccccc2OC)no1	-2	-3	-3	-3	-5	17
CCOC(=O)/C(C#N)=C\c1cc(C)n(-c2ccccc2)c1C	-2	-1	0	5.3*	-4	5
